Compound activity (PubChem BioAssay)
Cruzain inh noDet – inhibitors of Trypanosoma cruzi cruzain without detergent; P25779; purified cruzain, Z-FR-AMC fluorescence, no detergent; Potency, µM, usual class: inhibitors; 2.3% of 200,000 active; AID 1476; further: nearly all actives have a fitted effect of over 40% in size
Target sequence (P25779 123-467 limits assumed): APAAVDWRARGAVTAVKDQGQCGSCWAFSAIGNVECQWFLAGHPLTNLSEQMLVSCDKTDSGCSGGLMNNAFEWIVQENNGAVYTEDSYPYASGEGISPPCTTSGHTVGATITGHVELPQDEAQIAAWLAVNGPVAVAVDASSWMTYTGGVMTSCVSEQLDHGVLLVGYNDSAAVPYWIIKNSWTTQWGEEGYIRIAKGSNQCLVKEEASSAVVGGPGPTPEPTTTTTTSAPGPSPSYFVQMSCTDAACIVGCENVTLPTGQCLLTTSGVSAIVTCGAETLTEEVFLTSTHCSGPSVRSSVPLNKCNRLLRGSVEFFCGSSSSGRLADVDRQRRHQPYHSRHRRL
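Detergent-free condition (0.00005% Triton X-100) in acetate buffer pH 5.5 with DTT. 1.5 nM enzyme and compound were pre-mixed 15 min, then 2 uM Z-FR-AMC substrate added; reaction progress from fluorescence change between first and third reads (60 s).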
Cruzain Triton – cruzain (T. cruzi) inhibition with detergent. P25779. purified cruzain, Z-FR-AMC fluorescence, 0.01% Triton. Potency, µM, usual class: inhibitors. 0.43% of 200,000 active. AID 1478; further: nearly all actives have a fitted effect of over 40% in size
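Detergent-containing arm of a paired screen for aggregation-based inhibition: 0.01% Triton X-100 present. Cruzain at 1.5 nM cleaved 2 uM Z-FR-AMC at pH 5.5 with 5 mM DTT; AMC fluorescence gain over 60 s measured activity.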
Papain counter – blocks papain protease activity, flagging nonselective cruzain hits; shares compounds with Cruzain Triton; purified papain, Z-FR-AMC fluorescence cleavage; Potency, µM, most hits filed as inhibitors; 41% of 410 active; further: nearly all actives have a fitted effect of over 35% in size
A number is an active result; - = inactive; ? = inconclusive; . = not tested or not shown. In the library only some 2.5% were active in any assay of this set; here they are far more common. The call rests on the fitted dose curve; in most records, active means well fitted curve in the direction sought with a large enough effect; inconclusive means small, poorly fitted or top-dose-only effect, or another doubt; inactive means no such curve, though single readings can be large; an effect the other way counts as inactive or inconclusive.

SMILES	Cruzain inh noDet	Cruzain Triton	Papain counter
CC[C@@H](C)[C@H](NC(=O)OC(C)(C)C)c1nnc(S(=O)(=O)Cc2cc(C)ccc2C)o1	15.8µM	8.91µM	15.8µM
CC(=O)n1cc(/C=C2/N=C(c3ccccc3)OC2=O)c2ccccc21	20µM	4.47µM	1.58µM
Cc1ccc(CNC(=O)c2ccc3c(c2)c(C)c(C)n3Cc2ccc(Cl)cc2)o1	?	-	.
NC(=S)n1[nH]c(-c2ccc([N+](=O)[O-])cc2)c(N=Nc2ccc(O)cc2)c1=O	0.631µM	0.355µM	-
CCOc1ccccc1NC(=O)NCc1noc2ccc(C)cc12	-	-	.
O=C(O)[C@H](Cc1cc(I)c(O)c(I)c1)C1CCCCC1	-	-	.
CCC(C)[C@@H](N)C(=O)N/N=C/c1ccc2ncccc2c1 (some centres not stated)	10µM	10µM	-
CCOc1ccc(NC(=O)c2c(Nc3ccccc3C)sc(C(=O)c3ccc(Cl)cc3)c2N)cc1	-	-	.
O=C(NCCc1nc2ccccc2n1CCCOc1ccc2ccccc2c1)C1CCCCC1	.	.	10µM
COc1ccc(OC)c(CNC(=O)C2CCN(S(=O)(=O)c3ccc4[nH]c(=O)oc4c3)CC2)c1	-	-	.
CCN1CCN(CCCNC(=O)c2cc3c(s2)-c2ccccc2OC3)CC1	?	28.2µM	10µM
O=C(Nc1nc2ccccc2n1CCN1CCCCC1)C1CCCCC1	-	-	.
COc1ccc(NC(=O)/C(C#N)=C/c2cc(C)n(-c3ccc(F)cc3)c2C)cc1	-	-	.
O=C(CCC1CCCC1)N1CCc2c([nH]c3ccccc23)C1c1ccc(F)cc1 (configuration not stated)	?	-	.
Cc1ccc(S(=O)(=O)CCc2nnc(NC(=O)c3cccs3)s2)cc1	?	-	.
CC(C)c1ccc(S(=O)(=O)N2CCN(Cc3cccc(F)c3)CC2)cc1	-	-	.
CCN1c2ccccc2-c2nc(SCC(=O)Nc3ccc(C)c(Cl)c3)ncc2S1(=O)=O	?	-	.
Cc1ccc2cc3cc(C(=O)N4CCN(c5ccc(Cl)cc5)CC4)oc3nc2c1	-	-	.
CCC1=C2CC[C@H]3C(=O)NC(=O)[C@H]3[C@H]2[C@@]2(C)C(=NCC3CC3)OC(=O)N2C1=O	-	-	.
COc1ccc(C(=O)Nc2ccc(C)cc2C(=O)c2ccccc2)cc1	-	-	.
O=C(NCCc1nc2ccccc2n1CCOc1ccc2ccccc2c1)C1CCCCC1	.	.	-
